Reference: PubChem BioAssay AID588405 (Sanford-Burnham Center for Chemical Genomics, 2011)
Several values for one entry are separate records, joined by “and”; a condition that tells them apart may be missing. Identical values can stand only once. Screen size: about 360,000 compounds; about 6,200 (1.7%) were called active. Only a selection was taken, and actives are over-represented in it overall. A number with no mark means an inactive call.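 Rule for the calls: active = inhibition of at least 50% at 20 µM; inactive = the rest.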

assay: inhibition of PEG-3 promoter activity – cell-based, HeLa, luciferase luminescence, primary screen (AID 588405); conditions: HeLa PEG-Prom luciferase reporter, overnight, at 20 µM, hits give high values

With `CCC(C)(O)C(=O)OC1C(=O)OC2CC3C(C)=CC(=O)C(O)C3(C)C3C4(O)OCC23C1C(C)C4O` (stereo not given) the inhibition was 100% (active).
For `CN(C)C(=O)Oc1cc(OC(=O)N(C)C)cc(C(O)CNC(C)(C)C)c1` (stereo not given), the inhibition was 4.25% and -0.27%.
In the case of `O=C1NC(=O)N(CCc2ccc(F)cc2)C(=O)/C1=C/C=C/c1ccccc1`, the inhibition is reported as 90.6% (active).
For `CC(=O)OC1C2(CC3N4C(=O)C5(CO)SSC4(CC31O)C(=O)N5C)OC(C)C(C)(C)C2=O` (stereo not given), the inhibition was 99.3% (active).
For `O=C1C2(Cl)C3(Cl)C4(Cl)C(Cl)(Cl)C5(Cl)C3(Cl)C1(Cl)C5(Cl)C24Cl` (stereo not given), the inhibition was 86.1% (active).
In the case of `C[C@]12CC[C@H](O)C[C@H]1CC[C@@H]1C2CC[C@]2(C)[C@@H](C3=CC(=O)OC3)[C@@H](O)C[C@]12O` (stereo not given in full), the inhibition is reported as 112% (active).
In the case of `CCCCCCCCCCCCn1ccc(=N)cc1`, the inhibition is reported as 72.5% (active).
In the case of `CC(Cc1ccccc1)NCCC(c1ccccc1)c1ccccc1` (stereo not given), the inhibition is reported as 69.5% (active).
With `CNCC(O)c1cc(F)c(OCc2ccccc2)c(OCc2ccccc2)c1F` (stereo not given) the inhibition was 100% (active).
With `O=c1[nH]c2ccccc2n1C1CCN(C(c2ccccc2)c2nnnn2Cc2ccccc2)CC1` (stereo not given) the inhibition was 71% (active).
For `COc1ccc(-n2nnnc2C(c2cccc3ccccc23)N2CCC(n3c(=O)[nH]c4ccccc43)CC2)cc1` (stereo not given), the inhibition was 50.2% (active).
In the case of `O=c1[nH]c2ccccc2n1C1CCN(C(c2ccnc3ccccc23)c2nnnn2Cc2ccccc2)CC1` (stereo not given), the inhibition is reported as 60.1% (active).
For `CC(=CCOc1ccc2ccc(=O)oc2c1)C1=CC(=O)C(C)(C)O1`, the inhibition was 62.4% (active).
With `CCOc1ccc(-c2cc(C)[n+](CCN(CC)CC)c(-c3ccc(OCC)cc3)c2)cc1` the inhibition was 53.3% (active).
For `COC1C(O)C(C)OC(OC2CCC3(C=O)C(CCC4C3CCC3(C)C(C5=CC(=O)OC5)CCC43O)C2)C1O` (stereo not given), the inhibition was 105% (active).
In the case of `CN(C)CC1Oc2ccccc2OC1(O)c1ccccc1` (stereo not given), the inhibition is reported as 103% (active).
In the case of `CC1(C)Cc2c(C#N)c(N3CCNCC3)nc(-c3ccco3)c2CS1`, the inhibition is reported as 78.3% (active).

Going from `O=C(O)CCn1cc(C=C2C(=O)NC(=S)NC2=O)c(-c2cccc(Br)c2)n1` to `O=C1NC(=O)N(c2ccc(F)cc2)C(=O)/C1=C/c1ccc2c(c1)CCCN2Cc1ccccc1`, the inhibition rises from -1.73% to 12.7%.

Compared with `Cc1cc2ccccn2c1C(C[N+](=O)[O-])c1c(F)cccc1Cl` (stereo not given), `O=[N+]([O-])c1ccc(C2C3C(c4ccccc4)=NC4(CCCCC4)N32)cc1` (stereo not given) is lower in inhibition: 38.7% for the first, 23.4% for the second.

First: CC(C)CN1Cc2cc(N3CCCCC3)ccc2-n2nncc2C1
Second: c1ccc(N2Cc3ccccc3-n3nncc3C2)nc1
The inhibition of the first is higher: -1.02% for the first, -7.56% for the second.

First: COC(=O)[C@@H]1C(OC(=O)c2ccccc2)CC2CCC1N2C (stereo not given in full)
Second: COC(=O)C1=C(c2ccc3ccccc3c2)C[C@@H]2CC[C@H]1N2C(=O)NCCO
The inhibition of the first is lower: -10.5% for the first, -5.4% for the second.

First: CC1C2Cn3c(nc4ccccc43)C1N(C)O2 (stereo not given)
Second: COc1ccccc1N=C1SCCCN1C
The inhibition of the first is lower: -2.57% for the first, 4.44% for the second.

Going from `Nc1ccc([N+](=O)[O-])cc1` to `CCN1CCN(c2ccc([N+](=O)[O-])cc2C#N)CC1`, the inhibition rises from -3.82% to 13.3%.

Compared with `CC(C)N(CC#CCC1(O)c2ccccc2-c2ccccc21)C(C)C`, `CC(CC(C#N)(c1ccccc1)c1ccccc1)N1CCCCC1` (stereo not given) is higher in inhibition: -15.7% for the first, -0.65% for the second.

Compared with `COc1ccc(C(=O)CC2C(=O)N(C)C(=O)N(C)C2=O)cc1`, `COc1ccc(N=Cc2c(O)n(C)c(=O)[nH]c2=O)cc1` is lower in inhibition: 13.1% for the first, -20.6% for the second.

Going from `CC(=O)Nc1ccccc1C(=O)OCC(=O)c1cccc2ccccc12` to `CC(=O)c1ccc(OC(NC(=O)Cc2ccccc2)C(Cl)(Cl)Cl)cc1` (stereo not given), the inhibition rises from -26.1% to -5.19%.

Going from `N#CC1=C(N)Oc2c(c(=O)oc3ccccc23)C1c1ccccc1OC(=O)c1cccs1` (stereo not given) to `O=C(CSC1c2ccccc2-c2ccccc21)N/N=C/c1ccccc1`, the inhibition rises from 19.6% to 28.7%.

Going from `O=P(OC1=CCCCC1)(c1ccccc1)c1ccccc1` to `CCCOC(=O)C1C2c3ccccc3C(c3ccccc32)C1C(=O)O` (stereo not given), the inhibition rises from 8.64% to 12.7%.

Going from `OC1/C(=C/c2ccc(C(F)(F)F)cc2)N2CCC1CC2` (stereo not given) to `CN1CCN(Cc2ccccc2C(F)(F)F)CC1`, the inhibition rises from -51.4% to -6.7%.

First: CC12CCC(O)CC1CCC1C2CCC2(C)C(C(=O)CC(O)C(F)(F)F)CCC12 (stereo not given)
Second: C[C@]12CCC3C(CC[C@H]4[C@H](O)[C@H](O)CC[C@]34C)C1CC[C@@H]2O (stereo not given in full)
The inhibition of the first is lower: -18.9% for the first, 0.2% for the second.

Going from `CCN1c2nc3c(C)cccn3c(=O)c2CC2(C(=O)N(C)C(=O)N(C)C2=O)C1C` (stereo not given) to `CCN1C(=O)NC(=O)C2(CCCC2)C1=O`, the inhibition falls from 4.11% to -7.97%.

First: CN1CCC(N(C)Cc2cccnc2)CC1
Second: CSCCC(c1nnnn1C(C)(C)C)N1CCC(n2c(=O)[nH]c3ccccc32)CC1 (stereo not given)
The inhibition of the first is lower: -0.72% for the first, 17.6% for the second.

Compared with `O=C(OCCN1CCOCC1)C1(c2ccccc2)CCCC1`, `CCc1cccc2c(C#N)cn(CC(=O)N3CCOCC3)c12` is higher in inhibition: 6.31% for the first, 16.4% for the second.

First: COc1cc(OC)cc(C2(C#N)CCN(C)CC2)c1
Second: CCN1CCN(Cc2cc(OC)c3c(c2)OCO3)CC1
The inhibition of the first is higher: 16.1% for the first, 14.7% for the second.

Going from `Cc1cc(OCc2cc(C(=O)O)oc2C)c2c3c(c(=O)oc2c1)CCCC3` to `COc1cc(-n2c(=S)[nH]c3ccc(C)cc3c2=O)c(Cl)cc1Cl`, the inhibition rises from 0.36% to 30.3%.

First: Fc1ccc(C2N3CCCN23)cc1 (stereo not given)
Second: O=C(NC(=S)N1C[C@H]2C[C@H](C1)c1cccc(=O)n1C2)c1ccc(F)cc1
The inhibition of the first is lower: 2.08% for the first, 10.8% for the second.

Compared with `CC1CC=CCC12C(=O)NC(=S)NC2=O` (stereo not given), `CC1C(=O)OC2CCN3CC=C(COC(=O)C(C)(O)C1(C)O)C23` (stereo not given) is lower in inhibition: 4.94% for the first, -0.84% for the second.

Going from `COP(=O)(OC)C(NC(=O)c1ccc(C)cc1)C(Cl)(Cl)Cl` (stereo not given) to `CCN(CC)C(=O)c1ccc(NC(=O)c2cc(-n3cnnc3)ccc2Cl)cc1`, the inhibition rises from -13.6% to 5.1%.

Compared with `CCOc1ccc(CN(CCCl)CCCl)cc1C(=O)OC`, `COC(=O)C1=C(c2ccc(F)cc2OCc2ccccc2)C[C@@H]2CC[C@H]1N2C(=O)NCc1ccc(C(C)(C)C)cc1` is lower in inhibition: 21.9% for the first, 14.9% for the second.

First: Cc1ccc(Cn2nnnc2CN2CCC(n3nnc4ccccc43)CC2)cc1
Second: O=C1NCN(c2ccccc2)C12CCN(C(c1cccs1)c1nnnn1C1CCCCC1)CC2 (stereo not given)
The inhibition of the first is lower: 16.7% for the first, 22% for the second.

Going from `COc1cccc(C(c2nnnn2-c2ccc3c(c2)OCCO3)N2CCC3(CC2)C(=O)NCN3c2ccccc2)c1OC` (stereo not given) to `C[C@H]1CN([C@@H](C)CO)C(=O)CCCn2nncc2CO[C@H]1CN(C)C(=O)Oc1cccc2ccccc12`, the inhibition falls from 45.9% to 9.28%.

First: COc1ccccc1NC(=O)N1C[C@@H]2C[C@@H](C1)c1cccc(=O)n1C2
Second: COc1ccc(NC(=O)N2Cc3ccccc3-n3nncc3C2)cc1
The inhibition of the first is lower: -1.31% for the first, 7.2% for the second.

Compared with `C=CCn1c(O)c(/C=N/N2CCOCC2)c(=O)[nH]c1=S`, `CCOC(=O)c1c(C)c(C(=O)N2CCC3(CC2)OCCO3)c(C)n1CC` is higher in inhibition: -0.23% for the first, 13.1% for the second.

First: CN(C)c1nc(N(C)C)nc(N(C#N)CCCl)n1
Second: Cc1ccc(C)c(NC2=NCCCS2)c1
The inhibition of the first is lower: -5.34% for the first, 4.99% for the second.

First: Cc1cc(-c2ccc(N)c(C)c2)ccc1N
Second: CC(C)n1c(=O)c(C=Nc2ccc(Br)cc2)c(O)n(Cc2ccco2)c1=O
The inhibition of the first is lower: -45.4% for the first, 8.27% for the second.

First: O=C(C1CC(=O)N(C2CCCC2)C1)N1CCC2(CC1)OCCO2 (stereo not given)
Second: CC1=C2C(=O)C3C(CC=C4CC(OC5OC(O)C(O)C(O)C5CO)CCC43C)C2CCC12OC1CC(C)CNC1C2C (stereo not given)
The inhibition of the first is higher: -6.37% for the first, -7.24% for the second.

First: CC1([N+](=O)[O-])COP(=O)(Nc2ccc(F)cc2)OC1 (stereo not given)
Second: CC1=C(C(=O)Nc2ccccc2)S(=O)(=O)CCO1
The inhibition of the first is lower: 3.6% for the first, 9.24% for the second.

Going from `CCCCCn1c(=O)c(C(=O)NCc2ccccn2)c(O)c2ccccc21` to `c1cc2c(cc1C1OCC3C(c4ccc5c(c4)OCO5)OCC13)OCO2` (stereo not given), the inhibition falls from 15.5% to -66.8%.

`COC(=O)C1=C(c2ccc(Cl)c(C(F)(F)F)c2)C[C@@H]2CC[C@H]1N2C(=O)NC1CC1` showed an inhibition of -0.39%.
